High-throughput results (PubChem)
Only some compounds are listed: those with a hit (about 1.4% of all), similar ones and a draw of the others.
N370S GC: inhibits or activates N370S mutant glucocerebrosidase; P04062; N370S GC spleen homogenate, 4MU-glucoside fluorescence; Potency, µM (highest dose often 59.4 µM), most hits filed as inhibitors; actives 0.092% (n = 330,000); AID 2101
BCR signal inh: inhibitors of chronic active B-cell receptor signaling; ABC-DLBCL IkBa-CBG/CBR reporter, luminescence ratio, 4 h; Potency, µM (doses to about 46.1 µM), hits mostly inhibitors; actives 0.05% (n = 340,000); active = well fitted inhibition curve with a large enough effect in the signal ratio, with a control signal flat, not every such curve was filed as active; inconclusive = small, poorly fitted or top-dose-only effect, or effect the other way, or a change in a side signal; the % refers to the signal ratio
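Cell line TMD8 (human ABC DLBCL), stably expressing tet-inducible CBG68-IkBa fusion and CBR; IMDM/0.5% FBS; cpd up to 46 uM; dox induction, 4 h, 37C/5% CO2; dual luminescence; green/red ratio; MG132 control.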
BRCA1 expr act: increases BRCA1 expression; MCF7-BRCA1-FFLuc reporter, luminescence, 48 h; response scale: scaled: vehicle 0%, 10 µM genistein 100%; AID 624202; actives 1.1% (n = 380,000); Potency, µM (highest dose often 46.1 µM), most hits filed as activators; also: nearly all actives have a fitted effect of over 80% in size
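Using MCF7 cells harboring a BRCA1 firefly luciferase reporter, plated 2 h before compound pinning, the screen measured luminescence after 48 h incubation. Responses were normalized to DMSO and 10 microM genistein, then fitted for concentration-effect.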
Nrf2 ARE act: Nrf2 pathway activation; AREc32 ARE-luciferase reporter (MCF7-derived line), luminescence, 24 h; Potency, µM (series often up to 46.1 µM), hits mostly activators; actives 0.31% (n = 410,000); also: nearly all actives have a fitted effect of over 65% in size
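Reporter line AREc32 (ARE-Fluc), seeded overnight in OPTI-MEM with 5% FBS; compound pin-transferred, 24 hr at 37 deg C, 5% CO2; luminescent read-out.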
IL-2 act: activates IL-2 in a cell-based reporter assay; IL-2 activation reporter assay, cell-based qHTS; stimulated with anti-CD3/CD4/CD28 beads; in transgenic mouse T cells; activation, % (series mostly up to about 46 µM); actives 0.065% (n = 360,000); AID 652025; in the data active = activation above about 50%; inconclusive = mostly about 30% to 49%
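Screening format: compound pinned onto unstimulated transgenic mouse T cells, 60 min incubation, then anti-CD3/anti-CD4/anti-CD28 bead stimulation for 18 hours at 37 degrees C, followed by EGFP and DsRed detection.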
Integrin act MD: integrin-mediated muscular dystrophy alleviation activation; alpha7betagal myoblasts, beta-gal FDG fluorescence, 48 h; Potency, µM (doses to about 38.3 µM), most hits filed as activators; actives 0.064% (n = 350,000); also: nearly all actives have a fitted effect of over 60% in size
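alpha7betagal+/- myoblasts (passage 13, 250/well) treated 48 h at 37C with compounds at 1:260 dilution of DMSO stock. Lysed, then beta-galactosidase activity read as FDG fluorescence (ex 480/em 540) after 30 min, with pre-read for autofluorescence.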
Of the large screens only hits and unclear results are named; the others gave an inactive call. Unless noted, calls follow the shape of the dose curve; as a rule, active = well fitted curve in the direction sought with a large enough effect; inconclusive = small, poorly fitted or top-dose-only effect, or another doubt; inactive = no such curve, though single readings can be large; an effect the other way counts as inactive or inconclusive.

CCc1ccc(NC(=O)C(=S)NC2CCCCC2)cc1	BCR signal inh inconclusive, BRCA1 expr act 2µM
N#Cc1cc2c(nc1SCc1ccccc1)CCC2	none
CCN(CC)C(=O)Oc1ccc2c(c1)O/C(=C\c1ccco1)C2=O	none
CCCCN1C(=O)/C(=C2/Sc3ccc(OC)cc3N2CC)SC1=S	IL-2 act 118.4, Integrin act MD inconclusive
Cc1ccc(NC(=O)CCn2nnc3ccccc32)cc1	BCR signal inh inconclusive, BRCA1 expr act 11µM
CCCOC(=O)/C(=C\C=C\c1ccco1)NC(=O)c1ccccc1	Nrf2 ARE act 12.6µM
O=C1/C(=C\c2ccc(Br)o2)Cc2ccccc21	Nrf2 ARE act 11µM
O=C(Oc1c(CN2CCOCC2)cc(Cl)c2cccnc12)c1ccccc1	BCR signal inh inconclusive
COc1cc(C)nc(N2CCCC(C(=O)NC3CCC(C)CC3)C2)n1 (centres undefined)	BRCA1 expr act 3.5µM
O=C(NCc1cccc(F)c1)c1ccc(-n2cnc3cccnc32)cc1	none (no result: N370S GC, BCR signal inh, BRCA1 expr act, IL-2 act, Integrin act MD)
COc1ccccc1C=C1CCc2ccccc2C1=O	Nrf2 ARE act inconclusive (no result: N370S GC, BCR signal inh, Integrin act MD)
Oc1c(C=Nc2cccnc2)sc2ccccc12	BCR signal inh inconclusive
O=C(CNCCc1ccc(Cl)cc1)Nc1ccc(C(=O)N2CCCCC2)cc1	BCR signal inh inconclusive
C/C(=N\OC(=O)c1cccc(C)c1)c1sc(-c2ccccc2)nc1C	BRCA1 expr act inconclusive
CC(NC(=O)COC(=O)/C=C/c1ccco1)c1ccccc1 (centres undefined)	Nrf2 ARE act 12.6µM
CCOC(=O)c1ccc(N2Cc3ccccc3C2=NC(=O)c2cccs2)cc1	BRCA1 expr act 10µM
COc1cc2c(c(OC)c1OC)C(=O)C(=Cc1ccccc1)O2	Nrf2 ARE act 16µM (no result: N370S GC, BCR signal inh)
COc1ccc(/C=C2\OC(=O)c3c(OC)cccc32)cc1OC	BCR signal inh inconclusive, BRCA1 expr act 10µM
O=C(Oc1c(CN2CCOCC2)cc(Cl)c2cccnc12)c1ccccc1F	BCR signal inh 3.5µM
CN1c2ccsc2/C(=N/Nc2ccccc2)CS1(=O)=O	Nrf2 ARE act 7.1µM
COc1ccc(-c2noc(-c3csc([C@@H]4C[C@H](O)[C@@H](CO)O4)n3)n2)cc1OC	BRCA1 expr act 14µM (no result: N370S GC, BCR signal inh, Integrin act MD)
Cc1ccc2oc(=O)c(/C=C(\O)c3cccs3)nc2c1	BCR signal inh inconclusive, BRCA1 expr act inconclusive, Nrf2 ARE act 16µM
CN(C)c1ncc2nc(-c3cccs3)c(=O)n(-c3ccccc3)c2n1	none (no result: BCR signal inh, BRCA1 expr act, Nrf2 ARE act, IL-2 act, Integrin act MD)
Cc1ccc(NC(=S)N2CCC(c3ccc(C)cc3)C2)cc1 (centres undefined)	BRCA1 expr act 11µM, Integrin act MD inconclusive
COc1ccc(-c2cnc(C(O)c3ccccc3)[nH]2)cc1 (centres undefined)	BRCA1 expr act 12.6µM (no result: N370S GC, BCR signal inh, Integrin act MD)
COc1cc(OC)cc(-c2noc(-c3csc([C@@H]4C[C@H](O)[C@@H](CO)O4)n3)n2)c1	BRCA1 expr act 10µM (no result: N370S GC, BCR signal inh, Integrin act MD)
Cc1cccc(OCC(=O)Nc2cc(C)c(O)c(-c3nc4ccccc4o3)c2)c1	none (no result: N370S GC, BCR signal inh, Nrf2 ARE act, IL-2 act, Integrin act MD)
CC(=O)Cc1nsc(Nc2ccc(Cl)cc2)n1	BCR signal inh inconclusive, BRCA1 expr act 10µM
O=C1CC(C(=O)Nc2ccc(Cl)cc2)S/C(=N\N=C\c2ccco2)N1 (centres undefined)	Nrf2 ARE act inconclusive
O=Cc1c[nH]c2ccc(OCc3ccccc3)cc12	BCR signal inh inconclusive (no result: N370S GC)
CC(C)(C)OC(=O)CC12CCCCC1NC(=O)O2 (centres undefined)	none
Cc1ccc(N/N=C/c2cccnc2)cc1	BCR signal inh inconclusive, BRCA1 expr act inconclusive
CSc1nsc(NC(=O)OCc2ccc(Cl)cc2)n1	BCR signal inh inconclusive
CSc1nsc(SC)c1C(=O)NC(=O)Nc1cccnc1	none
Cc1ccc(C2CCN(C(=O)Nc3ccccc3)C2)cc1 (centres undefined)	BCR signal inh inconclusive, BRCA1 expr act 5µM
Cc1c(C(=O)NCc2cccc(C(F)(F)F)c2)sc(=O)n1Cc1ccccc1F	none (no result: N370S GC, BCR signal inh, Integrin act MD)
Cc1ccc(-c2nn(-c3ccccc3)cc2C=C2C(=O)CC(C)(C)CC2=O)cc1	BCR signal inh inconclusive, BRCA1 expr act 6.3µM
COc1ccc(-c2csc(NC(=O)c3ccccc3F)c2C(=O)O)cc1	BCR signal inh inconclusive, BRCA1 expr act 6.3µM
CCCCNC(=O)C1(C)CCCCN1C(=O)c1cc(-c2ccccc2)cs1 (centres undefined)	none (no result: N370S GC, BCR signal inh, Integrin act MD)
C/C(=N\OCC(=O)NCC(F)(F)F)c1cc2ccccc2o1	BCR signal inh inconclusive, BRCA1 expr act 13µM
O=C(COC(=O)Cc1ccc(Br)cc1)NCc1ccc2c(c1)OCO2	none
Cc1ccc2oc(=O)c(/C=C(\O)c3ccccc3)nc2c1	BCR signal inh inconclusive, BRCA1 expr act 7.1µM, Nrf2 ARE act 14µM
CCCOc1ccc(CNC(=O)Cc2cccs2)cc1	BRCA1 expr act 7.9µM
Cc1nn(-c2ccccc2)c(Cl)c1/C=N/NC(=O)c1ccco1	BCR signal inh inconclusive, BRCA1 expr act 6.3µM
O=C(NC(Cc1ccccc1)C(=O)O)/C(=C/c1ccc([N+](=O)[O-])cc1)NC(=O)c1ccccc1Br (centres undefined)	none
Cc1cc(-c2cccc([N+](=O)[O-])c2)nc2ccccc12	BCR signal inh inconclusive, Nrf2 ARE act inconclusive
O=C1/C(=C/c2cccs2)Cc2ccccc21	BRCA1 expr act inconclusive, Nrf2 ARE act inconclusive
COC(=O)c1ccc(NC(=O)CN(c2cccc(C(F)(F)F)c2)S(C)(=O)=O)cc1	none (no result: N370S GC, BCR signal inh, BRCA1 expr act, IL-2 act, Integrin act MD)
Oc1ccccc1N=Cc1sc2ccccc2c1Cl	BCR signal inh inconclusive, Nrf2 ARE act 11µM
CCN(CC)CCNCC1C(=O)O[C@@H]2C[C@@]3(C)CCC[C@H](C)C3=C[C@H]12 (some centres undefined)	BCR signal inh inconclusive, Nrf2 ARE act 11µM
